Results as given in PubChem BioAssay AID1159580 (chemical genetic matrix, 2015).
Hit rate of the full screen: of about 5,500 compounds, about 2,000 (36%) were called active. About 18% were inconclusive and are not listed. Rule as the data show it: active = normalized growth mostly below about 0.91 (no sharp cut-off); inconclusive = no clear call, values can overlap the other calls; inactive = mostly above about 0.92. The list shows a part of the results.

Test: chemical genetic growth profiling, strain panel (AID 1159580);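 also: tested at 20 µM; growth read once vehicle control cultures reached saturation at 30 °C; 1 = growth at the plate median or of vehicle wells; lower values mean less growth of the strain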
Conditions: S. cerevisiae deletion strains, growth OD

Measured: normalized growth

NC(=NCCC[C@H](N)C(=O)O)N[N+](=O)[O-]
inactive: locus YAL013W, strain DEP1, hits give low values 0.99 | locus YAL021C, strain ccr4, hits give low values 1.02 | locus YAL026C, strain drs2, hits give low values 1.03 | locus YAL030W, strain snc1, hits give low values 1.02 | locus YBL061C, strain skt5, hits give low values 1.02 | locus YBR009C, strain hhf1, hits give low values 1.02 | locus YBR021W, strain FUR4, hits give low values 0.992 | locus YBR023C, strain chs3, hits give low values 1.02 | locus YBR171W, strain sec66, hits give low values 1.03 | locus YBR229C, strain ROT2, hits give low values 1 | locus YBR231C, strain swc5, hits give low values 1.02 | locus YBR279W, strain paf1, hits give low values 1.02 | locus YCL011C, strain gbp2, hits give low values 1.03 | locus YCL016C, strain dcc1, hits give low values 1.02 | locus YCL029C, strain bik1, hits give low values 0.994 | locus YCL069W, strain vba3, hits give low values 1.01 | locus YCR088W, strain abp1, hits give low values 1.03 | locus YDL005C, strain med2, hits give low values 1.03 | locus YDL035C, strain GPR1, hits give low values 1 | locus YDL040C, strain nat1, hits give low values 1.02 | locus YDL074C, strain BRE1, hits give low values 0.978 | locus YDL101C, strain DUN1, hits give low values 1 | locus YDL134C, strain PPH21, hits give low values 1.01 | locus YDL185W, strain tfp1, hits give low values 1.01 | locus YDL192W, strain arf1, hits give low values 1.01 | locus YDR001C, strain nth1, hits give low values 1.01 | locus YDR069C, strain doa4, hits give low values 1.03 | locus YDR101C, strain arx1, hits give low values 0.946 | locus YDR137W, strain rgp1, hits give low values 1.05 | locus YDR150W, strain NUM1, hits give low values 0.992 | locus YDR159W, strain sac3, hits give low values 0.991 | locus YDR162C, strain NBP2, hits give low values 1.02 | locus YDR195W, strain ref2 1.04 | locus YDR297W, strain sur2, hits give low values 1.02 | locus YDR318W, strain mcm21, hits give low values 1.01 | locus YDR334W, strain swr1, hits give low values 1.02 | locus YDR335W, strain msn5, hits give low values 1.03 | locus YDR388W, hits give low values 1.02 | locus YDR392W, strain spt3, hits give low values 1.03 | locus YDR502C, strain sam2, hits give low values 1.01 | locus YEL003W, strain gim4, hits give low values 1.02 | locus YEL037C, strain rad23, hits give low values 1.03 | locus YEL061C, strain CIN8 (second series), hits give low values 1.01 | locus YEL061C, strain CIN8, hits give low values 0.983 | locus YER015W, strain faa2, hits give low values 1.03 | locus YER016W, strain bim1, hits give low values 1.01 | locus YER110C, hits give low values 1.01 | locus YER111C, strain swi4, hits give low values 1.04 | locus YER155C, strain BEM2 (second series), hits give low values 1.06 | locus YER155C, strain BEM2, hits give low values 1 | locus YER167W, strain BCK2, hits give low values 0.998 | locus YFR010W, strain ubp6, hits give low values 1.03 | locus YGL078C, strain dbp3, hits give low values 1 | locus YGL086W, strain mad1, hits give low values 0.982 | locus YGL167C, strain pmr1, hits give low values 1.02 | locus YGL173C, strain kem1, hits give low values 1.02 | locus YGL227W, strain vid30, hits give low values 1.01 | locus YGL240W, strain doc1, hits give low values 1.04 | locus YGL248W, strain PDE1, hits give low values 1 | locus YGL253W, strain hxk2, hits give low values 1.02 | locus YGR078C, strain PAC10, hits give low values 0.972 | locus YGR135W, strain pre9, hits give low values 1.06 | locus YGR229C, strain SMI1, hits give low values 1.01 | locus YGR252W, strain gcn5, hits give low values 1.07 | locus YHR013C, strain ard1, hits give low values 1.05 | locus YHR027C, strain rpn1, hits give low values 1.02 | locus YHR030C, strain SLT2, hits give low values 0.994 | locus YHR079C, strain IRE1 (second series), hits give low values 1.01 | locus YHR094C, strain hxt1, hits give low values 1.01 | locus YHR129C, strain ARP1, hits give low values 1.01 | locus YHR142W, strain chs7, hits give low values 1.05 | locus YHR200W, strain rpn10, hits give low values 0.996 | locus YIL066C, strain RNR3, hits give low values 1.01 | locus YIL073C, strain SPO22, hits give low values 1.05 | locus YIL125W, strain kgd1, hits give low values 0.999 | locus YIR030C, strain dcg1, hits give low values 1.01 | locus YJL092W, strain hpr5, hits give low values 1.02 | locus YJL095W, strain BCK1 (second series), hits give low values 1.03 | locus YJL095W, strain BCK1, hits give low values 1 | locus YJL115W, strain asf1, hits give low values 1.04 | locus YJL129C, strain trk1, hits give low values 1.05 | locus YJL134W, strain LCB3, hits give low values 1 | locus YJL154C, strain vps35, hits give low values 1.02 | locus YJL164C, strain tpk1, hits give low values 1.02 | locus YJL166W, strain qcr8, hits give low values 1.03 | locus YJL168C, strain set2, hits give low values 0.999
